Assay results from the supplement of paper PMC6411743.
± gives the standard deviation of the averaged measurements. Of roughly 6,200 targets only a part is listed; those with the largest changes were picked by preference.

Compound: Nc1ncnc2c1ncn2[C@@H]1O[C@H](COP(=O)(O)OP(=O)(O)NP(=O)(O)O)[C@@H](O)[C@H]1O [adenylyl imidodiphosphate]
Experiment: NP40-soluble protein abundance relative to vehicle (solubility fold change) (ratio); higher = more soluble protein in presence of AMP-PNP
Procedure, shortened: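 Jurkat crude lysate prepared with a Dounce homogeniser was treated at eight concentrations spanning 0.1 to 10 mM, 10 min at room temperature then 3 min at 37 °C. Solubilisation with 0.8% NP40 and benzonase and ultracentrifugation preceded TMT labelling of the supernatant for LC-MS/MS. Fold change against the detergent-processed vehicle was determined per replicate from vsn-normalised intensities, across three independent experiments.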

Chain of UniProt O95363 (O95363 whole entry): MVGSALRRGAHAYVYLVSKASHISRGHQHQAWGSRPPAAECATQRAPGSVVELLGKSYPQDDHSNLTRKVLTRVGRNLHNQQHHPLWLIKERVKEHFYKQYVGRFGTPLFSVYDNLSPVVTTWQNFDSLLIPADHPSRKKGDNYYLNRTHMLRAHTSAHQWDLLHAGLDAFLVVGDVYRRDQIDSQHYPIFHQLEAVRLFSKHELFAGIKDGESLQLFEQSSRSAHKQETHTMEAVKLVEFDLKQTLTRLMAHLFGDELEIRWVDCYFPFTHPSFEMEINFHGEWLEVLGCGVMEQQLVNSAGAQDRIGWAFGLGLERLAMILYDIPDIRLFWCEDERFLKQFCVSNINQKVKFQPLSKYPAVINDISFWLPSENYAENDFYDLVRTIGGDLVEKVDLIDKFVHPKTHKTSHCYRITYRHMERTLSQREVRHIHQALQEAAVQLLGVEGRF
Chain of UniProt P18433 (P18433 whole entry, looked up): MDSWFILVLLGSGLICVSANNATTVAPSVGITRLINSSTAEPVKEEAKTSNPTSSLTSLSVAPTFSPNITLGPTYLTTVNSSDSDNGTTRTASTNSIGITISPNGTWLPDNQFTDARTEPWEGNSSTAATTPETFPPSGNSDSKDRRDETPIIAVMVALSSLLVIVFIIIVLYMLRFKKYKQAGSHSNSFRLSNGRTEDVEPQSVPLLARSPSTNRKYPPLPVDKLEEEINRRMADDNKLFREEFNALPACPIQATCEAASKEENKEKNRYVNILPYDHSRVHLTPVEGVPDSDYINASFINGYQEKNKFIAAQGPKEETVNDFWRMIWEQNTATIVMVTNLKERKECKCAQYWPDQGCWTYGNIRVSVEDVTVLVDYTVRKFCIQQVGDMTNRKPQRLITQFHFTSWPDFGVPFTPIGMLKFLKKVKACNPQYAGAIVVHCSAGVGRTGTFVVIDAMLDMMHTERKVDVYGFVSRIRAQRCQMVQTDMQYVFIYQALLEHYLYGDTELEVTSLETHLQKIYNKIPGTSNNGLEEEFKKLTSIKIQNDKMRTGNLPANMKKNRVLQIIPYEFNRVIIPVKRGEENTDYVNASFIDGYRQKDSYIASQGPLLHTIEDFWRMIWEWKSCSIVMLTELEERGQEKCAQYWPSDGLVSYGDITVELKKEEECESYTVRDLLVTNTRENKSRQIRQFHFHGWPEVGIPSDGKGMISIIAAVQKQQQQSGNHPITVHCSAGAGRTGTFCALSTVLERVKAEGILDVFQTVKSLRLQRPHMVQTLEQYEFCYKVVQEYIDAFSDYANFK
Chain of UniProt P42696 (P42696 whole entry): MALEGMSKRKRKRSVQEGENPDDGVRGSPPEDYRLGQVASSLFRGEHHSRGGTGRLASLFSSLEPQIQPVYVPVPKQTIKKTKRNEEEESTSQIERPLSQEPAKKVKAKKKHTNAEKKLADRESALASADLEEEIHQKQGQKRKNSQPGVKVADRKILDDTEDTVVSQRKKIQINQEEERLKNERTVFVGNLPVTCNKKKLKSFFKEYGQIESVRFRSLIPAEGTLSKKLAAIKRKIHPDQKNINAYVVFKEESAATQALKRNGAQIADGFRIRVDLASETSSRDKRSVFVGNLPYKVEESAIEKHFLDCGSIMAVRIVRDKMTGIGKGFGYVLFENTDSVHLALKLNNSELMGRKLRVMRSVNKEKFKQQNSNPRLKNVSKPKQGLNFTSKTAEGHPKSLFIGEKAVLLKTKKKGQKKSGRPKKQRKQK
Chain of UniProt O75475 (O75475 whole entry, one chain of several): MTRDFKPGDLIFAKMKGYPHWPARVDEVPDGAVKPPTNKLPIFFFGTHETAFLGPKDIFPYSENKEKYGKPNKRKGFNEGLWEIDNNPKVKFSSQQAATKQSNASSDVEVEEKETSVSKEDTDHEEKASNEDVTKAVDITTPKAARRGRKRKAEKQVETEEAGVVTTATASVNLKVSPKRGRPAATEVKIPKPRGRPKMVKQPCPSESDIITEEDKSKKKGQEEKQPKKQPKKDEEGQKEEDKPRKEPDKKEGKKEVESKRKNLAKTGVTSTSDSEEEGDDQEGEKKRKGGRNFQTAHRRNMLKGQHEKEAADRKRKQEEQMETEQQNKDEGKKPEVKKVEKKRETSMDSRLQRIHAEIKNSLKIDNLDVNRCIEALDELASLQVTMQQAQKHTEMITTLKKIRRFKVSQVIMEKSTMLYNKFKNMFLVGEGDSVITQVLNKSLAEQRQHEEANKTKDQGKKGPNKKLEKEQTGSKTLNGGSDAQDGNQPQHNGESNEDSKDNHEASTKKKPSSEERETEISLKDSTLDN
Chain of UniProt P67809 (P67809 whole entry): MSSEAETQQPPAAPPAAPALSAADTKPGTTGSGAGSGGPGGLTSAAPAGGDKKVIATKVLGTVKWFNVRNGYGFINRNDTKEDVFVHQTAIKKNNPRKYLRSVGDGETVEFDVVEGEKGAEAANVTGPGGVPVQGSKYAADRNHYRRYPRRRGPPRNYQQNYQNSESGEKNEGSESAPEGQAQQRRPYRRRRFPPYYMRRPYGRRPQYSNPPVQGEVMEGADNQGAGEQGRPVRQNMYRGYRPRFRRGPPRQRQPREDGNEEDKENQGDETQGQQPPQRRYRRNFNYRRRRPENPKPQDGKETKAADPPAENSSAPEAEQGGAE
Chain of UniProt P10412 (P10412 whole entry): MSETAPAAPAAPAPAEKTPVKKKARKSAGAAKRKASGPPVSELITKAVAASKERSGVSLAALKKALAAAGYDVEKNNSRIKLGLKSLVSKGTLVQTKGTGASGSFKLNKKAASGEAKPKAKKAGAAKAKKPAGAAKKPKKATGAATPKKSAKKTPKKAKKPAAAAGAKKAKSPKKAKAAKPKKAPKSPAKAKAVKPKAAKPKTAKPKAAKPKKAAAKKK
Chain of UniProt O75531 (O75531 whole entry): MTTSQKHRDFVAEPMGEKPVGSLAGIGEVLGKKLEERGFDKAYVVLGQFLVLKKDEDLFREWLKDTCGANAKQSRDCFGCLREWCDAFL
Chain of UniProt P53384 (P53384 whole entry): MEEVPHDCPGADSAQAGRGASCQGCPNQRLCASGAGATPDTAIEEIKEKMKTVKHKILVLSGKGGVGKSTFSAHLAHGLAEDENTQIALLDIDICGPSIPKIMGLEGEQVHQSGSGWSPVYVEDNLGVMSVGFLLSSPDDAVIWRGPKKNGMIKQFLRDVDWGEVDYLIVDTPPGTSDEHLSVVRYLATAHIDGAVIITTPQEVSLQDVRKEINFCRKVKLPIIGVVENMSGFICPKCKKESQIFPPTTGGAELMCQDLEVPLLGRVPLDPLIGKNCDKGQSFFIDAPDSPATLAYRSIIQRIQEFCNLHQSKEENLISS
Chain of UniProt P98082 (P98082 whole entry): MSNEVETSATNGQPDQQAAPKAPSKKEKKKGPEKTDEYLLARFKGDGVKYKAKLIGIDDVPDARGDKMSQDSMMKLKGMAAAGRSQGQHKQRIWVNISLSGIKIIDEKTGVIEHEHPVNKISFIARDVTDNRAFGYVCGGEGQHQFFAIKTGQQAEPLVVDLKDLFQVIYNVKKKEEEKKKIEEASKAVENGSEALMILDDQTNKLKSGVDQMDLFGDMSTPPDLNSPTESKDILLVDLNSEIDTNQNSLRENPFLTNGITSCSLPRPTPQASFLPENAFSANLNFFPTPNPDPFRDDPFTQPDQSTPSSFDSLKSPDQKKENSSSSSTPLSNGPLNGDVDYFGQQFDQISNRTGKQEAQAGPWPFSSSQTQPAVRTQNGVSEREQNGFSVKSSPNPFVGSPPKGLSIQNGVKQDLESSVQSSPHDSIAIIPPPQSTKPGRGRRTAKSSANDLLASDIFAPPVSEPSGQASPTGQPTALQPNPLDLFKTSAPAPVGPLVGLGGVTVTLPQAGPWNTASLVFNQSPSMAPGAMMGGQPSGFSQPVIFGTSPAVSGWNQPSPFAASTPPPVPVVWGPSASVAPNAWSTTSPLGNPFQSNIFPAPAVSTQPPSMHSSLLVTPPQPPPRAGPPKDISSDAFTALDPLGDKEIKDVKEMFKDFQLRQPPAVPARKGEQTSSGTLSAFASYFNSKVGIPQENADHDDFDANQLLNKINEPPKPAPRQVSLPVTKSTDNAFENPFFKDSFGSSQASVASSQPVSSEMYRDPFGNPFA
Chain of UniProt P61599 (P61599 whole entry): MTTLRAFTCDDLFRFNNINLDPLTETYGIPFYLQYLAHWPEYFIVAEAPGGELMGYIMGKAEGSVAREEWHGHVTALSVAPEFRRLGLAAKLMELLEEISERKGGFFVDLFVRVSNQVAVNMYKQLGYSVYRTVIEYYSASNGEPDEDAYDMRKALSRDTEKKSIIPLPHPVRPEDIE
Chain of UniProt P05423 (P05423 whole entry): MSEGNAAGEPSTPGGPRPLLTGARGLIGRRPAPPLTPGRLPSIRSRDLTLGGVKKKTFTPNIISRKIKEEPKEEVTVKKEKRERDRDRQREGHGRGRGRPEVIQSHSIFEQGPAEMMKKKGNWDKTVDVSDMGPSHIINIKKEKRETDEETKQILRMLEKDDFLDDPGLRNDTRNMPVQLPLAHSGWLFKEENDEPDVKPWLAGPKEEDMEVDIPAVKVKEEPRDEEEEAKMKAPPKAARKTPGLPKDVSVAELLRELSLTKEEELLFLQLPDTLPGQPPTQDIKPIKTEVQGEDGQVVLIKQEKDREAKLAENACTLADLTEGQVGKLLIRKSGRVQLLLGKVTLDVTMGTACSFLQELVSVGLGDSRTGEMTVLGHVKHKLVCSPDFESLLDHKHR
Chain of UniProt Q12974 (Q12974 whole entry): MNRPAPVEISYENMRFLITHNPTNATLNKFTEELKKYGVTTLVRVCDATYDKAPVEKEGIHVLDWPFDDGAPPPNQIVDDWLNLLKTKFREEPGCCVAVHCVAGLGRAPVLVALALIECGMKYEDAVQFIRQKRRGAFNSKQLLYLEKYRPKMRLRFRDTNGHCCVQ
Chain of UniProt P41227 (P41227 whole entry): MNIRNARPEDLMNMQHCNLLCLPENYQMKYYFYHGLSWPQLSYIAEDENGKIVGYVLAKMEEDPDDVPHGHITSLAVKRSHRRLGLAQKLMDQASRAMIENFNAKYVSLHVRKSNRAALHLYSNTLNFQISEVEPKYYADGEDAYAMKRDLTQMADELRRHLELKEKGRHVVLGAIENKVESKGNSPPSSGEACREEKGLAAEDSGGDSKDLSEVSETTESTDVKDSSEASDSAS

Target	NP40-soluble protein abundance (concentration: 1mM)	NP40-soluble protein abundance (concentration: 2mM)	NP40-soluble protein abundance (concentration: 4mM)	NP40-soluble protein abundance (concentration: 6mM)	NP40-soluble protein abundance (concentration: 8mM)	NP40-soluble protein abundance (concentration: 10mM)
UROS (UniProt P10746)	1.04 ± 0.012	1.03 ± 0.015	1 ± 0.045	0.99 ± 0.029	0.975 ± 0.051	0.982 ± 0.075
YBX1 (UniProt P67809)	0.986 ± 0.088	1.22 ± 0.36	1.07 ± 0.12	1.23 ± 0.072	1.21 ± 0.031	1.34 ± 0.067
FBL (UniProt P22087)	1.02 ± 0.046	1.027 ± 0.003	1.1 ± 0.051	1.22 ± 0.092	1.37 ± 0.12	1.48 ± 0.25
UniProt P48047	0.907 ± 0.042	0.912 ± 0.041	0.896 ± 0.051	0.96 ± 0.087	0.974 ± 0.045	0.938 ± 0.1
UniProt Q12974|Q12974-4	1.04 ± 0.032	1.022 ± 0.0039	0.956 ± 0.027	0.996 ± 0.025	1.02 ± 0.029	0.988 ± 0.02
DNAJC3 (UniProt Q13217)	0.978 ± 0.031	0.9648 ± 0.0063	0.973 ± 0.011	1.01 ± 0.014	0.985 ± 0.021	0.999 ± 0.022
ITGA2 (UniProt P17301)	0.9944 ± 0.0014	1.02 ± 0.084	0.988 ± 0.024	1.019 ± 0.0071	1.01 ± 0.025	1.04 ± 0.011
UniProt P49588|P49588-2	1.01 ± 0.013	0.976 ± 0.05	0.967 ± 0.041	0.979 ± 0.013	0.954 ± 0.03	0.952 ± 0.05
CIAO1 (UniProt O76071)	1.02 ± 0.021	0.986 ± 0.024	1.01 ± 0.053	1.01 ± 0.044	1 ± 0.021	0.978 ± 0.028
HIST1H1C (UniProt P16403)	1.02 ± 0.05	1.13 ± 0.042	1.07 ± 0.023	1.17 ± 0.06	1.2 ± 0.095	1.54 ± 0.15
NCKAP1L (UniProt P55160)	0.975 ± 0.021	0.905 ± 0.085	0.955 ± 0.027	0.955 ± 0.072	0.975 ± 0.046	0.914 ± 0.037
UniProt P43155|P43155-2|P43155-3	0.974 ± 0.057	0.965 ± 0.011	1 ± 0.032	1.01 ± 0.086	1.01 ± 0.061	1.01 ± 0.077
NAA20 (UniProt P61599)	0.999 ± 0.039	0.9558 ± 0.0052	0.991 ± 0.022	0.973 ± 0.01	1.026 ± 0.0096	0.9551 ± 0.001
RPS3A (UniProt P61247)	0.96 ± 0.052	0.931 ± 0.044	0.918 ± 0.11	0.895 ± 0.081	0.83 ± 0.057	0.947 ± 0.11
PARP1 (UniProt P09874)	1.06 ± 0.018	1.09 ± 0.05	1.21 ± 0.016	1.39 ± 0.027	1.51 ± 0.071	1.59 ± 0.11
UniProt Q06787|Q06787-3|Q06787-5|Q06787-8|Q06787-9|Q06787-7	1.05 ± 0.04	1.11 ± 0.013	1.1 ± 0.02	1.22 ± 0.066	1.24 ± 0.016	1.36 ± 0.02
AKT2 (UniProt P31751)	0.974 ± 0.025	0.95 ± 0.043	0.969 ± 0.034	0.947 ± 0.031	0.969 ± 0.017	0.96 ± 0.044
CAPZA2 (UniProt P47755)	1.01 ± 0.013	0.966 ± 0.02	0.9851 ± 0.0046	0.9821 ± 0.0042	1.004 ± 0.0091	0.986 ± 0.017
UniProt O75475|V9GYT7	1.08 ± 0.028	1.21 ± 0.042	1.24 ± 0.056	1.34 ± 0.057	1.34 ± 0.024	1.37 ± 0.023
HSPA14 (UniProt Q0VDF9)	1.01 ± 0.046	0.998 ± 0.032	1.01 ± 0.034	1.012 ± 0.0091	1.03 ± 0.059	1.02 ± 0.049
UniProt P53384|P53384-2	0.979 ± 0.025	0.969 ± 0.057	1 ± 0.031	0.982 ± 0.022	0.97 ± 0.014	0.96 ± 0.063

Target	NP40-soluble protein abundance (concentration: 1mM)	NP40-soluble protein abundance (concentration: 2mM)	NP40-soluble protein abundance (concentration: 4mM)	NP40-soluble protein abundance (concentration: 6mM)	NP40-soluble protein abundance (concentration: 8mM)	NP40-soluble protein abundance (concentration: 10mM)
CLPX (UniProt O76031)	0.957 ± 0.062	0.969 ± 0.062	0.955 ± 0.074	0.909 ± 0.08	0.886 ± 0.074	0.923 ± 0.078
PSMB4 (UniProt P28070)	0.931 ± 0.043	0.905 ± 0.048	0.918 ± 0.096	0.971 ± 0.046	0.968 ± 0.071	1 ± 0.13
RBM5 (UniProt P52756)	1.05 ± 0.026	1.072 ± 0.0062	1.09 ± 0.038	1.06 ± 0.071	1.06 ± 0.061	1.1 ± 0.071
FASN (UniProt P49327)	0.959 ± 0.021	0.874 ± 0.091	0.941 ± 0.026	0.913 ± 0.026	0.917 ± 0.035	0.896 ± 0.036
UniProt P63279	0.993 ± 0.076	1.01 ± 0.076	1.01 ± 0.1	1.04 ± 0.12	1.12 ± 0.07	1.07 ± 0.066
TBL3 (UniProt Q12788)	1.07 ± 0.02	1.15 ± 0.05	1.21 ± 0.023	1.35 ± 0.027	1.46 ± 0.024	1.53 ± 0.075
VASP (UniProt P50552)	1.02 ± 0.03	1.09 ± 0.078	1.03 ± 0.033	1.01 ± 0.015	0.999 ± 0.046	0.9961 ± 0.0094
FARS2 (UniProt O95363)	0.9733 ± 0.0048	0.856 ± 0.13	0.943 ± 0.01	0.9111 ± 0.0032	0.919 ± 0.033	0.876 ± 0.029
ARID4A (UniProt P29374)	1.06 ± 0.053	1.07 ± 0.039	1.07 ± 0.036	1.03 ± 0.031	1.01 ± 0.032	1.07 ± 0.033
POLR3D (UniProt P05423)	0.982 ± 0.017	1.01 ± 0.02	0.993 ± 0.035	0.961 ± 0.041	0.971 ± 0.037	0.998 ± 0.065
HIST1H1E (UniProt P10412)	1.04 ± 0.06	1.15 ± 0.09	1.12 ± 0.05	1.25 ± 0.15	1.24 ± 0.23	1.56 ± 0.14
UniProt O96028|O96028-3|O96028-5	1.08 ± 0.034	1.16 ± 0.026	1.23 ± 0.033	1.32 ± 0.044	1.35 ± 0.03	1.47 ± 0.059
UniProt P10619|P10619-2|X6R5C5|X6R8A1	0.979 ± 0.018	0.987 ± 0.086	0.984 ± 0.044	1.05 ± 0.11	1.06 ± 0.083	1.07 ± 0.13
UniProt P98082|P98082-2|P98082-3	1.016 ± 0.0042	1.03 ± 0.042	1.042 ± 0.0097	1.016 ± 0.004	1.017 ± 0.0048	1.035 ± 0.0064
BANF1 (UniProt O75531)	2.32 ± 0.38	2.76 ± 0.16	3 ± 0.25	3.73 ± 0.25	4.03 ± 0.2	4.25 ± 0.21
UniProt P41227|P41227-2	1.02 ± 0.036	1.07 ± 0.06	1.09 ± 0.03	1.15 ± 0.081	1.12 ± 0.052	1.18 ± 0.039
HMGN2 (UniProt P05204)	1.06 ± 0.04	1.15 ± 0.12	1.09 ± 0.05	1.25 ± 0.081	1.16 ± 0.21	1.54 ± 0.28
RBM34 (UniProt P42696)	1.07 ± 0.069	1.12 ± 0.044	1.15 ± 0.082	1.23 ± 0.12	1.23 ± 0.12	1.36 ± 0.16
UniProt P18433|P18433-2|P18433-3|P18433-4	1.029 ± 0.0089	1.03 ± 0.027	1.03 ± 0.032	0.987 ± 0.023	1.02 ± 0.018	1.03 ± 0.036
SH3BGRL (UniProt O75368)	0.939 ± 0.027	0.966 ± 0.028	0.888 ± 0.013	0.937 ± 0.031	0.907 ± 0.015	0.897 ± 0.033
SUB1 (UniProt P53999)	0.923 ± 0.049	1 ± 0.19	0.916 ± 0.088	1 ± 0.089	0.997 ± 0.043	1.02 ± 0.11
